Screening data as filed in PubChem BioAssay.
Glyco luc inh – N-linked glycosylation inhibition. D54 ERlucT glycosylation luciferase reporter, 24 h; percent of 100 nM tunicamycin response. reporter increase, % at 12.5 µM. hit rate 0.23% among 360,000. AID 588692;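 active = mean luciferase reporter signal, scaled so untreated is 0 and the glycosylation-blocking control 100, at or above a set limit in every replicate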;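 note: luciferase carries N-glycosylation sites so blocking glycosylation raises the light; 0% = median of neutral control wells and 100% = median of 100 nM tunicamycin wells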
ABCB6 inh 2 – inhibitors of human ABC transporter ABCB6; hit rate 0.19% among 360,000; fluorescence ratio to DMSO, % at 10 µM; Q9NP58; K562-ABCB6 porphyrin accumulation, flow cytometry, 1 h; hits give low values;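 active = fluorescence ratio to DMSO below 75%, the collection mean minus 3 SD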;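 note: signal is porphyrin accumulated inside mitochondria; 100% equals median channel fluorescence of DMSO control wells; lower ratio means ABCB6 inhibition with less porphyrin fluorescence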
RAD54 inh – inhibitors of human RAD54 branch migration. hit rate 0.14% among 360,000. AID 602329. Q92698. RAD54 Holliday junction branch migration, FAM/BHQ fluorescence. inhibition, % at 10.4 µM;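 active = mean normalized replicate activity at least 40 and at least half of replicates scoring 40 or more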;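 note: 0% = median of neutral control wells and 100% = median of positive control wells; inhibitors cause a drop in the FAM fluorescence signal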
Target sequence (Q92698 whole entry, looked up): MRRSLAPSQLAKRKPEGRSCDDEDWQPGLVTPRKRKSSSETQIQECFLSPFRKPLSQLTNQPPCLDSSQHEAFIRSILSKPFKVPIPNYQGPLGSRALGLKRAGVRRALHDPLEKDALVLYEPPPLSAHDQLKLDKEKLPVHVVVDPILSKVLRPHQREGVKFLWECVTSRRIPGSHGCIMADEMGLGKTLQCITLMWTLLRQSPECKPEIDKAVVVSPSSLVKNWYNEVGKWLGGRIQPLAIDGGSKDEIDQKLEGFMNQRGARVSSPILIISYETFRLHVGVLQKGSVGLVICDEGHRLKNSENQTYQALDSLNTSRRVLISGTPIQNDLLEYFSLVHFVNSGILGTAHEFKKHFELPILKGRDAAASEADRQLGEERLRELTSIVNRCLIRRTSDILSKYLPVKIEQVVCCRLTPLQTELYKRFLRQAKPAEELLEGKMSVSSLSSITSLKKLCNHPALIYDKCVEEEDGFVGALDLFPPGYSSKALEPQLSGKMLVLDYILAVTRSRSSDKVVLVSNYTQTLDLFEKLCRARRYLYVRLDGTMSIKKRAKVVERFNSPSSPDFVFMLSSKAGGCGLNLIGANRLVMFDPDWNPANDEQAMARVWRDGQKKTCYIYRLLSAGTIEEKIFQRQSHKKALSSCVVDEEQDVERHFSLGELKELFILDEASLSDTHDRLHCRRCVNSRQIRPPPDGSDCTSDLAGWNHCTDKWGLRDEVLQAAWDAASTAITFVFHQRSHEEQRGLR
Vif inh – HIV Vif inhibition. HEK293T cells, Vif self-association by quenched fluorescence, imaging, 24 h. inhibition, % at 7.49 µM. hit rate 0.35% among 340,000; in the data active = inhibition above about 50%, passing the limit was not always enough
Myeloid diff 2 – promotes myeloid progenitor differentiation; AID 624256; hit rate 1% among 360,000; calls only at 10 µM; ER-HoxA9 myeloid progenitors, lysozyme-GFP differentiation, flow cytometry;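 active = normalized GFP-positive differentiation at or above the plate's own cutoff, the solvent-only control mean plus 3 SD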;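 note: cells exposed to compound for four days before flow analysis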
Myeloid diff CP1 – myeloid differentiation induction; calls only; ER-HoxA9 myeloid progenitors, GFP/Mac1 double-positive flow; AID 651706; shares compounds with Myeloid diff 2; hit rate 2% among 2,300;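 active = share of green or green-and-red cells above 9 and 9% in run 1 or 4 and 3% in run 2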
GFP autofluor – compound fluorescence in myeloid differentiation counter-screen. fluorescence response, % (concentration not given with the values). shares compounds with Myeloid diff 2. hit rate 7.4% among 2,300. ER-HoxA9 myeloid progenitors, no estrogen, GFP autofluorescence flow cytometry; vehicle wells 0%, positive control 100%;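 active = over 5% cells positive for green fluorescent reporter, or over 2% positive for both it and APC stain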;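 note: range taken on the double positive population between DMSO and positive control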
* marks the source's active call; other numbers are inactive results; i = inactive; · = no result given; + = active, no number. An excerpt weighted towards active compounds, which were near 1.6% of everything screened.

SMILES | Glyco luc inh | ABCB6 inh 2 | RAD54 inh | Vif inh | Myeloid diff 2 | Myeloid diff CP1 | GFP autofluor
COC(=O)N1C(=O)[C@@](c2ccc(OC)cc2)(C(C)C)N1C(=O)OC | -7 | 95 | 0 | 11 | i | · | ·
CC(/C=N/NC(=O)c1cccnc1)=C\c1ccco1 | 1 | 104 | -7 | 0 | i | i | 0
C[C@H](CO)N1C[C@H](C)[C@@H](CN(C)C(=O)c2ccc3c(c2)OCO3)Oc2ncc(C3=CCCCC3)cc2C1=O | · | · | 0 | · | · | · | ·
CC(C)NC(=O)N(C)C[C@H]1OCCCC[C@H](C)Oc2ccc(NC(=O)c3ccccc3)cc2C(=O)N([C@H](C)CO)C[C@@H]1C | · | · | -1 | · | · | · | ·
C/C(CC(=O)Nc1cc(C)ccn1)=N\NC(=O)c1ccc(C)cc1 | -1 | 99 | · | 14 | i | · | ·
O=C(NNC(=O)C12CC3CC(CC(C3)C1)C2)c1ccccc1[N+](=O)[O-] | -1 | 103 | 4 | -19 | i | i | 0
O=C(Nc1ccc(F)cc1)c1cc(Cl)sc1Cl | 2 | 104 | · | 9 | i | · | ·
COc1ccc(NC2=C(NC(C)=O)C(=O)c3ccccc3C2=O)cc1 | 4 | 95 | -15 | -5 | + | + | 0
CC1=NN(c2ccccc2C)C(=O)C1 | 0 | 102 | -7 | 1 | i | i | 0
CO[C@H]1CC[C@@H]2CCOc3c(C#N)cccc3C(=O)N(C)C[C@H](OC)[C@@H](C)C(=O)N(C)C[C@@H]1O2 | · | · | 2 | · | · | · | ·
CCO[C@@H]1OC(C(=O)NCc2ccccc2)=C[C@H](C2CC2)[C@H]1CCCO | 3 | 100 | -7 | 3 | i | · | ·
O=C(c1ccc(S(=O)(=O)c2ccccc2Cl)c([N+](=O)[O-])c1)N1CCCCCC1 | -11 | 98 | · | -9 | + | i | 0
CC1(C)CN(CCc2ccccc2)C(=O)[C@H]1CC(=O)Nc1ccccc1 | -1 | 105 | · | -2 | + | i | 10*
CC1=CC(C)(C)N(C(=O)CCl)c2cc(C)ccc21 | 2 | 100 | 12 | 0 | i | i | 0
COc1ccc(CNc2ccccc2)cc1Br | -2 | 108 | -8 | · | i | i | 0
CO[C@@H]1CN(C)C(=O)c2ccc(NC(=O)Nc3cccc(F)c3)cc2OC[C@@H](C)N(C(C)=O)C[C@H]1C | · | · | 1 | · | · | · | ·
O=C(NCc1cccnc1)c1ccc([N+](=O)[O-])o1 | 16 | 102 | 6 | 1 | + | i | 2
Cc1nn(CCOc2ccccc2)c(=O)n1-c1ccc(F)cc1 | 0 | 94 | 4 | -1 | i | · | ·
COc1ccc(NC(=O)C2CCCN(S(=O)(=O)c3cccs3)C2)cc1OC (stereo unspecified) | 3 | 98 | 2 | -4 | + | i | 0
COc1ccc(/C=C2/CCc3ccccc3C2=O)cc1OC | 1 | 98 | -2 | -11 | i | · | ·
O=C(CCN1C(=O)c2ccccc2S1(=O)=O)Nc1ccc2c(c1)OCCO2 | 0 | 104 | 7 | 5 | i | i | 0
COc1ccc(C(=O)CSc2ncnc3nc[nH]c23)cc1 | -2 | 99 | -1 | 1 | + | i | 0
COc1ccc(-c2nn(-c3ccccc3)cc2/C=N/Nc2ccc(S(N)(=O)=O)cc2[N+](=O)[O-])cc1OC | -2 | 98 | · | 23 | i | i | 0
CCN1CCN(c2ccc(S(=O)(=O)N3CCCCC3)cc2NC(=O)c2ccc([N+](=O)[O-])s2)CC1 | -17 | 97 | 5 | 12 | + | i | 0
CCC(C)[C@H](NC(=O)[C@@H]1Cc2c([nH]c3ccccc23)C2c3ccccc3C(=O)N21)C(=O)NCC1CCCO1 (stereo partly specified) | 0 | 103 | -8 | 0 | + | i | 0
SMILES | Glyco luc inh | ABCB6 inh 2 | RAD54 inh | Vif inh | Myeloid diff 2 | Myeloid diff CP1 | GFP autofluor
O=C(COc1ccccc1)N(Cc1ccco1)c1ccc(O)cc1 | -2 | 99 | 5 | 22 | i | · | ·
CC(C)NC(=O)Nc1ccc2c(c1)C(=O)N([C@@H](C)CO)C[C@@H](C)[C@@H](CN(C)S(=O)(=O)c1ccccc1)OCCCC[C@@H](C)O2 | · | · | -4 | · | · | · | ·
COc1ccc([C@H]2N[C@]3(CCCN(Cc4cccn4C)C3=O)[C@H]3C(=O)N(Cc4ccccc4)C(=O)[C@@H]23)cc1 | 0 | 95 | -4 | 1 | i | i | 1
Cc1oc(C(=O)O)cc1CSc1nnc(-c2ccccc2)n1C | 1 | 100 | -28 | -10 | i | i | 1
CCN(CC)C(=O)CSc1nnc(SC(C)C(=O)NC2CC2)s1 (stereo unspecified) | 0 | 98 | 15 | -1 | i | i | 0
Cc1ccc2oc(=O)c3cnn(CC(=O)N4CCCc5ccccc54)c3c2c1 | -1 | 85 | 11 | -10 | i | i | 0
O=C(c1ccc(F)cc1)N1CCCCN2[C@H](CO)[C@H](c3ccc(C#CC4(O)CCCC4)cc3)[C@@H]2C1 | · | · | 4 | · | · | · | ·
Oc1ccccc1N=Cc1c(O)ccc2oc3c(c12)CCCC3 | 2 | 107 | -9 | -7 | i | i | 3
O=C(NCc1cccs1)c1ccc(CS(=O)(=O)c2ccc(Cl)cc2)o1 | -1 | 101 | -6 | 9 | + | i | 0
CO[C@@H](CN(C)C(=O)c1ccccc1F)[C@@H](C)CN([C@@H](C)CO)S(=O)(=O)c1ccccc1 | · | · | 5 | · | · | · | ·
COC(=O)C[C@@H]1CC[C@H]2[C@H](COc3ccc(NC(=O)c4ccc(F)cc4)cc3C(=O)N2C)O1 | · | · | 1 | · | · | · | ·
O=C(N[C@@H]1CC[C@H](CCNC(=O)C2CCCC2)O[C@H]1CO)c1ccccn1 | · | · | 8 | · | · | · | ·
COCC(=O)N(C)C[C@@H]1Oc2cc(C#C[C@@H](C)O)ccc2S(=O)(=O)N([C@H](C)CO)C[C@H]1C | · | · | 1 | · | · | · | ·
CCc1ccccc1NC(=O)Cc1ccc(-n2cccc2)cc1 | -2 | 108 | -1 | 3 | i | · | ·
C[C@@H]1CCCCO[C@@H](CN(C)S(=O)(=O)c2cccs2)[C@@H](C)CN([C@H](C)CO)C(=O)c2cc(NC(=O)NC3CCCCC3)ccc2O1 | · | · | -2 | · | · | · | ·
CCN1C(=O)/C(=C/N2CCc3ccccc3C2)SC1=S | 2 | 99 | 6 | -6 | i | · | ·
O=C(Nc1cccc(C(F)(F)F)c1)c1cc(S(=O)(=O)N2CCCCC2)ccc1N1CCOCC1 | -6 | 105 | 6 | 19 | i | i | 0
CC1=CC(C)(C)N(C(=O)CNC2CCCCC2)c2cc(C)ccc21 | -2 | 106 | 4 | 3 | + | i | 0
N#Cc1ccc(-c2ccc(F)cc2)nc1SCC(=O)Nc1sc2c(c1C#N)CCC2 | -1 | 101 | -3 | 3 | i | i | 0
COCCCNC(=S)NC1CC2CCCC(C1)N2Cc1ccco1 (stereo unspecified) | 1 | 99 | -2 | 7 | i | i | 0
CCN(CC(=O)Nc1c(F)cccc1F)C(=O)CC1CCCCC1 | 0 | 98 | 1 | -3 | i | i | 2
CC(=O)n1cc(C2C(=O)CCCC2=O)c2ccccc21 | 1 | 98 | -10 | 2 | i | i | 1
